Among the data in ChEMBL document CHEMBL3988442, “University of Dundee, Small-Polar-MMV Screening Library” (2021) are Percent Effect values, retold here.

Structures are written as SMILES. For part of these data: Measured potencies and affinities stand elsewhere.

Set-up in all cases: scale not given: direction of the effect not stated beside the values
Assay [1] deals with Protein translocase subunit SecA (Escherichia coli (strain K12)) (UniProt P10408). Briefly: Assay to Identify E. coli SecA ATPase Inhibitors. The assay is classed as functional. As to conditions: 30 µM.
Protein translocase subunit SecA (Escherichia coli (strain K12)), sequence (P10408 whole entry): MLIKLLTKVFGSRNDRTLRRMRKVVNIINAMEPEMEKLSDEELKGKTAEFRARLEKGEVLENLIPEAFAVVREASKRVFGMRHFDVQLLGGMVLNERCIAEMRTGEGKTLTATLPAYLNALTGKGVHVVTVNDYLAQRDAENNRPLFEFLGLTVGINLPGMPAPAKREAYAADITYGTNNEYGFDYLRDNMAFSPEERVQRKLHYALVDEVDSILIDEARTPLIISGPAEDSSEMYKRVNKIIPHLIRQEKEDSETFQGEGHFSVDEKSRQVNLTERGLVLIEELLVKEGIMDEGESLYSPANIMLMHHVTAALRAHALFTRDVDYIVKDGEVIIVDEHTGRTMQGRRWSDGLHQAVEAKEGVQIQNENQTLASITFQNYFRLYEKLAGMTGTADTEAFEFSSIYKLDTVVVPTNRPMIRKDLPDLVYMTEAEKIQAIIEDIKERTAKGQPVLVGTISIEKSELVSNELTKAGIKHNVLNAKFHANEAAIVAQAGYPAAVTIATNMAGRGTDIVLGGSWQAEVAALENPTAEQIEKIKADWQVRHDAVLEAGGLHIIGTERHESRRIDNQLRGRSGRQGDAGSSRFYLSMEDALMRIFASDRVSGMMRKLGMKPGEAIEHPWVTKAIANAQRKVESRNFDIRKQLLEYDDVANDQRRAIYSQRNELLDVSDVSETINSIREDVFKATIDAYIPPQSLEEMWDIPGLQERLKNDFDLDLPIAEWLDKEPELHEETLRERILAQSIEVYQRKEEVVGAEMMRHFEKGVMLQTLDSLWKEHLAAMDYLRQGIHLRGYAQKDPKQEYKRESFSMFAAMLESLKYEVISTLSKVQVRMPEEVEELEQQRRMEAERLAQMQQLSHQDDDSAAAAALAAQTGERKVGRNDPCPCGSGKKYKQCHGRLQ
Assay [2] addresses T1, Ubiquitin-activating enzyme e1, putative (Leishmania donovani (strain BPK282A1)) (UniProt E9BSI1).
T1 sequence (whole entry): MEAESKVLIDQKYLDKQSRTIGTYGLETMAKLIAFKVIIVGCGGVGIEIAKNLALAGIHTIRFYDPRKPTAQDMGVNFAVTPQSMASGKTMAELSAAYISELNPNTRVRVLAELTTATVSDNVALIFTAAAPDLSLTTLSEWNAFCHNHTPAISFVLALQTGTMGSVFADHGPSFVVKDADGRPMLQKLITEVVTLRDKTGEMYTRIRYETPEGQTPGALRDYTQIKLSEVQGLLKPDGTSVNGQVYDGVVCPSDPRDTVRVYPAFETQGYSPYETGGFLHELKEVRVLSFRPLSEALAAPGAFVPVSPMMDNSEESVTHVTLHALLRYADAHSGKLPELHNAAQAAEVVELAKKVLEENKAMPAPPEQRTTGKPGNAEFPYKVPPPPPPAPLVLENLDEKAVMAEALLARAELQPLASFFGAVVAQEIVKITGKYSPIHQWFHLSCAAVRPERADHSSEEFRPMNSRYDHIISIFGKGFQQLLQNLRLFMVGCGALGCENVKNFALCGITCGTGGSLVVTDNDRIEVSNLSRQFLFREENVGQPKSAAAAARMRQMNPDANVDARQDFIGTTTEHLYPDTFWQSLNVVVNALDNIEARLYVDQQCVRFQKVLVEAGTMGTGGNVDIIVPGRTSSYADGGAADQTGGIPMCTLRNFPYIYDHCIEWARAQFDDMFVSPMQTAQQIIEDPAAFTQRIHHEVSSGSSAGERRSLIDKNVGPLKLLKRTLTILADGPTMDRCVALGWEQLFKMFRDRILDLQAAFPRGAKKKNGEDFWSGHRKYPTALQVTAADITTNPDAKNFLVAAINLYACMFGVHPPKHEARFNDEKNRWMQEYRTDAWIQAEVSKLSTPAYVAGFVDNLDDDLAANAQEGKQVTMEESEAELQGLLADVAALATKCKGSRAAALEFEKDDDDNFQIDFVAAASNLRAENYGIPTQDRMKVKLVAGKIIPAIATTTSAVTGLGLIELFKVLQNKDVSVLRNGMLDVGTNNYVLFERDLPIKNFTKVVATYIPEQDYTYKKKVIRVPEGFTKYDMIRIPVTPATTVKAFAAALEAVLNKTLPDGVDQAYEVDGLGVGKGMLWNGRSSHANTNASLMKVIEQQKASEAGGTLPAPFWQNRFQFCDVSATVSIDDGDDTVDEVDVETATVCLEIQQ
Briefly: Leishmania donovani Ubiquitin Activating Enzyme (LdE1). It counts as functional. The note with it: 30 µM.

The target in assay [3] is AMP-activated protein kinase, AMPK (Homo sapiens) (UniProt P54646+O43741+P54619+Q9UGJ0+Q9Y478+Q13131+Q9UGI9). Briefly: AMP-dependent Kinase enzyme assay. An in vitro enzyme assay that detects ADP turnover that is directly proportional to AMPK activity. This uses naive AMPK that is activated during the assay with MK-8722. As to conditions: 30 µM. It counts as functional.

In assay [4] the target is Sialic acid-binding Ig-like lectin 9 (Homo sapiens) (UniProt Q9Y336). In words: Hs-Siglec9 ALPHAscreen SOP 20170721. The note with it: 10 µM. Background: In Alpha technology, singlet oxygen from a donor bead excites a nearby acceptor bead.
Sialic acid-binding Ig-like lectin 9 (Homo sapiens), sequence (Q9Y336 whole entry): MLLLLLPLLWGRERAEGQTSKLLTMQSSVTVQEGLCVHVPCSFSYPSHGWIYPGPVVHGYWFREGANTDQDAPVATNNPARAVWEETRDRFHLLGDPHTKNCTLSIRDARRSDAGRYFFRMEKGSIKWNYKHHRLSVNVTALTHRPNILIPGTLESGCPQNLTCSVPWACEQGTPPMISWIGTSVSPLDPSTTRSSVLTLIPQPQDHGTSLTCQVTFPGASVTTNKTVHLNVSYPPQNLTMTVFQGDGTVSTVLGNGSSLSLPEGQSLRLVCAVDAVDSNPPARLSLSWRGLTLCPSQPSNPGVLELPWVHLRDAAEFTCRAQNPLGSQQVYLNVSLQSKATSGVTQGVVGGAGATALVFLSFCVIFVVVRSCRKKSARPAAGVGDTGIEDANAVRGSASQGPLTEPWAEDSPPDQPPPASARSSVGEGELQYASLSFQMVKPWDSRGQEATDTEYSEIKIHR
The subject of the next assay is Trypanosoma cruzi. In words: Trypanosoma cruzi phosphomannomutase and mannose-1-phosphate guanylyltransferase assay. The assay is classed as functional. The note with it: 10 µM.
Assay [5] deals with T2, Arginase-2, mitochondrial (Homo sapiens) (UniProt P78540).
T2 sequence (whole entry): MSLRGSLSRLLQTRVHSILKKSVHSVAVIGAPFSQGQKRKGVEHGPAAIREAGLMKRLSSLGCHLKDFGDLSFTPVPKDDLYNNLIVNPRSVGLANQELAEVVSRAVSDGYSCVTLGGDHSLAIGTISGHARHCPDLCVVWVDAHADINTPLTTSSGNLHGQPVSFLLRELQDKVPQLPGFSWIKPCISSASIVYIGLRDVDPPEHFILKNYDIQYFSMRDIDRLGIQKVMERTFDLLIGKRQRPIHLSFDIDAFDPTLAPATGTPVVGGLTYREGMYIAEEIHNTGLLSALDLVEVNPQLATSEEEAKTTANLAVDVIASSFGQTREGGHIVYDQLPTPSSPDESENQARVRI
In words: in vitro enzyme assay to detect the production of urea directly proportional to the activity of Arginase II. Note: in the data most compounds retested in dose-response had high values. It counts as functional. As to conditions: 33.3 µM.

Assay [6] concerns the target T3, Proteasome subunit beta (Trypanosoma cruzi) (UniProt O96673).
T3 sequence (whole entry): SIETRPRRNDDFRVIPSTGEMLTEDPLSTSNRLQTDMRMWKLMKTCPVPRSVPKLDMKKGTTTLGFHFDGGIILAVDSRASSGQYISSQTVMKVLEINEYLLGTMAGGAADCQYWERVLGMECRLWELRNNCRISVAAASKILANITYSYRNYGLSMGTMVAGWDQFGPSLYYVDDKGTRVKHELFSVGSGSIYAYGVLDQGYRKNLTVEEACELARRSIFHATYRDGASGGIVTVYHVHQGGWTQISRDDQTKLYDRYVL
Briefly: Trypanosoma cruzi proteasome chymotrypsin-like activity (TcProtChymo) assay. Note: in the data most compounds retested in dose-response had high values. It counts as functional. As to conditions: 9.37 µM.

The species entered for the next assay is Homo sapiens. In words: To identify inhibition of the IFN signalling (Jak-Stat) pathway via expression of an eGFP reporter gene under the control of an IFN-stimulated response element (ISRE) containing MxA promoter. It counts as functional. As to conditions: 30 µM. For orientation: Reporter assays use an easily measured gene product as a stand-in for the process of interest.

Assay [7] concerns the target T4, Tyrosyl-tRNA synthetase, putative (Trypanosoma cruzi (strain CL Brener)) (UniProt Q4DSP6).
T4 sequence (whole entry): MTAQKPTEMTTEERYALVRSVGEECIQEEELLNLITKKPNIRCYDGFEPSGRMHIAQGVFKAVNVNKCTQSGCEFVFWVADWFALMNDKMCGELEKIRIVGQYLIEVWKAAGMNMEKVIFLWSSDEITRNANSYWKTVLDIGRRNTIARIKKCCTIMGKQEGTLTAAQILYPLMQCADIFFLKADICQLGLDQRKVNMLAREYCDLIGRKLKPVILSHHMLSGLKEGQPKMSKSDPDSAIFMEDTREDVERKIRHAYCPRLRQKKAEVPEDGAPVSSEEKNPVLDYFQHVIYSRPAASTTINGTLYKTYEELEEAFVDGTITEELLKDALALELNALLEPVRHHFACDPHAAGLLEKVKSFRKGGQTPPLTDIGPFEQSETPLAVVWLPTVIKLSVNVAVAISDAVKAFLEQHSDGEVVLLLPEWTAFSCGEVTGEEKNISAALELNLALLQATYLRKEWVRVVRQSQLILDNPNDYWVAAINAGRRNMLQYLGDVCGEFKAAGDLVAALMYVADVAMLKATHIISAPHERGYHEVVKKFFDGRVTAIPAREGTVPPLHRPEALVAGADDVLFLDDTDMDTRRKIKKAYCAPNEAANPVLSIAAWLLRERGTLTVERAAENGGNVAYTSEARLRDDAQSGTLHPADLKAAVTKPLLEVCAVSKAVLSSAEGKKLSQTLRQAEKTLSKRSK
In words: Trypanosoma cruzi tyrosyl tRNA synthetase (TcYRS) _High Tyrosine SOP. Note: in the data most compounds retested in dose-response had high values. The note with it: 30 µM. The assay is classed as functional.

Assay [8] deals with T4, Tyrosyl-tRNA synthetase, putative (Trypanosoma cruzi (strain CL Brener)). In words: Trypanosoma cruzi tyrosyl tRNA synthetase (TcYRS) SOP. The assay is classed as functional. As to conditions: 30 µM.
Assay [9] has as its target Chromo domain-containing protein 1 (Saccharomyces cerevisiae (strain ATCC 204508 / S288c) (Baker's yeast)) (UniProt P32657). In words: ScCHD-1 Enzyme Inhibition Assay. Note: in the data most compounds retested in dose-response had high values. It counts as functional. As to conditions: 30 µM.

Chromo domain-containing protein 1 (Saccharomyces cerevisiae (strain ATCC 204508 / S288c) (Baker's yeast)), sequence (P32657 whole entry, the tested form may be a part): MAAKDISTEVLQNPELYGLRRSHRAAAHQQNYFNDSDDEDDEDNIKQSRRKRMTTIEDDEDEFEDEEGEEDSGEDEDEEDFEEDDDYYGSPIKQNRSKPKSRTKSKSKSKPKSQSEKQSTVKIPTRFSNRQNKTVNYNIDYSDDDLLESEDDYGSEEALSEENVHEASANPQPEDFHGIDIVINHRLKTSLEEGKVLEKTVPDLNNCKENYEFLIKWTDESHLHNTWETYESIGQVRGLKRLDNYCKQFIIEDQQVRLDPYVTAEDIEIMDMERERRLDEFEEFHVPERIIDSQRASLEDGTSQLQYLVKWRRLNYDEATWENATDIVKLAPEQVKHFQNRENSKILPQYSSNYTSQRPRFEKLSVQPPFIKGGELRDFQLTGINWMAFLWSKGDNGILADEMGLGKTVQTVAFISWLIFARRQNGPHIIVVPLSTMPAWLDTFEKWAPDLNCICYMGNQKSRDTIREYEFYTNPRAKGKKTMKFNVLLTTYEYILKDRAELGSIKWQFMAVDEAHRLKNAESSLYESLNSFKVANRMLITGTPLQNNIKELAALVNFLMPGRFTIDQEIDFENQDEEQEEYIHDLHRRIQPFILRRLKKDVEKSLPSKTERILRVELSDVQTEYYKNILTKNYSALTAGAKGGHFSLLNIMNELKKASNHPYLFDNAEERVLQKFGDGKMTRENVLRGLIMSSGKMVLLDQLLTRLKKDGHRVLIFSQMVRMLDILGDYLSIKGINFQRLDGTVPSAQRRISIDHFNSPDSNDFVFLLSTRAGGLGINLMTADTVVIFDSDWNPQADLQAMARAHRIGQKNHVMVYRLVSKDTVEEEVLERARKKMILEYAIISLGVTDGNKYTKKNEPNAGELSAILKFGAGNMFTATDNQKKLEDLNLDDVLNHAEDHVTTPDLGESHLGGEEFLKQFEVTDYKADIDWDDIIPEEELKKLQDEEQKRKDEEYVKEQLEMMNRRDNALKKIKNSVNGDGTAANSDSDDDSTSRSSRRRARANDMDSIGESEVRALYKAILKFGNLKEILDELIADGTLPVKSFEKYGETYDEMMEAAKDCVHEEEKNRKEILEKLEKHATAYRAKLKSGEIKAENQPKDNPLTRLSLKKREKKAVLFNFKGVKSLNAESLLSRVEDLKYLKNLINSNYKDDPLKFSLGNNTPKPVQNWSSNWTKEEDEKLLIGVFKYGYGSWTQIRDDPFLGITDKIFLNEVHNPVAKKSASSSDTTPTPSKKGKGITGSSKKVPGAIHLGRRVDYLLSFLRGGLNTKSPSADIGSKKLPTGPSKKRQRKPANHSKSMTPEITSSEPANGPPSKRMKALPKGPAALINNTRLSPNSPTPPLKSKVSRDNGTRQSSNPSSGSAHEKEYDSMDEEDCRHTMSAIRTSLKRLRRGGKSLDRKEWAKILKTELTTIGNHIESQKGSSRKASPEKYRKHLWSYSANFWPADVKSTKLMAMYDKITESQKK

Regarding `NC(=O)N1CC[C@H](O)[C@@H]1Cc1cccnc1`, the Percent Effect in [1] was -2.51%; in assay [2], 2.7%; in assay [3], 6.84%; in assay [4], -5.75%; in the assay with Trypanosoma cruzi, -9.48%; in assay [5], 4.78%. The Percent Effect was 24% in assay [6]; 5.65% in the assay filed under Homo sapiens; 0% in assay [7]; 7.69% in assay [8]; -2.76% in assay [9].

On to `COCc1cnc2n1CCN(Cc1cccnc1)C2C` (centres undefined), for which the Percent Effect in assay [1] was -1.07%; in assay [2], 8%; in assay [3], 0.686%; in assay [4], 6.43%; in the assay with Trypanosoma cruzi it was 3.28%; in [5], -50.4%. Further, the Percent Effect in assay [6] is -0.171%; in the assay filed under Homo sapiens, -15.6%; in assay [7], 2.08%; in assay [8] it was 5%; in assay [9], -2.32%.

Take `Cc1cc(C)c2nc(CN3CC[C@@H](O)C3)cc(O)c2c1`: the Percent Effect was -2.1% in [1]; 0% in [2]; 0.932% in [3]; 1.78% in [4]; -1.16% in the assay with Trypanosoma cruzi; -3.81% in assay [5]. The Percent Effect in assay [6] is 11.9%; in the assay filed under Homo sapiens it was -16.8%; in [7], 13.2%; in assay [8] it was 19.5%; in [9] it was -5.98%.

For `COc1cc(C(=O)N(Cc2ccc(F)cc2)C2CC2)cc2c1OCCO2`, the Percent Effect in [1] was 0.816%; in assay [2] it was 7.89%; in [3], 1.68%; in assay [4], -4.56%; in the assay with Trypanosoma cruzi, 2.43%; in assay [5], 3.55%. Besides, the Percent Effect in [6] was 21.2%; in the assay filed under Homo sapiens it was 36.9%; in assay [7] it was 3.19%; in assay [8], 13%; in assay [9], -3.44%.

In the case of `CCOC(CC)C(=O)NCc1ccnc(Oc2ccc(F)cc2)c1` (centres undefined), the Percent Effect was -0.936% in assay [1]; -2.7% in assay [2]; -2.91% in [3]; 0.458% in assay [4]; -3.28% in the assay on Trypanosoma cruzi; 4.29% in assay [5]. Moreover, the Percent Effect was 11% in assay [6]; 9.46% in the assay filed under Homo sapiens; 7.94% in [7]; 12.2% in [8]; -1.51% in assay [9].

In the case of `COCCNC(=O)[C@H]1C[C@@H]2CCN(c3nncs3)C[C@H]2O1`, the Percent Effect in [1] was -0.719%; in assay [2], -8.11%; in [3] it was 6.18%; in [4], -4.67%; in the assay with Trypanosoma cruzi, -1.37%; in [5], 1.67%. Also, the Percent Effect in assay [6] is -0.254%; in the assay filed under Homo sapiens it was 7%; in assay [7] it was 5.94%; in assay [8], 6.1%; in [9], 1.42%.

For `CC(=O)N(Cc1ncc(C(C)C)o1)C1CCN(Cc2ncc[nH]2)C1` (centres undefined), the Percent Effect in assay [1] is -1%; in assay [2] it was 10.8%; in [3], -3.5%; in assay [4], -1.85%; with Trypanosoma cruzi, 3.99%; in assay [5], -3.14%. The Percent Effect in assay [6] was 5.21%; in the assay listed under Homo sapiens, 6.45%; in [7], 13.9%; in assay [8] it was 25.6%; in assay [9], -5.05%.

`CCCNC(=O)CCC(=O)Nc1ccc(-n2cncn2)c(F)c1`: the Percent Effect in assay [1] is -7%; in assay [2] it was 2.63%; in assay [3], -2.96%; in assay [4] it was 4.31%; with Trypanosoma cruzi, -6.2%; in assay [5], -2.68%. For the same molecule, the Percent Effect in assay [6] is -0.501%; in the assay listed under Homo sapiens it was 29.1%; in [7], -0.49%; in assay [8], 0%; in [9], -1.12%.

With `Cc1cc(C)c(CNC(=O)C2CCCN(c3cnccn3)C2)c(=O)[nH]1` (centres undefined), the Percent Effect in assay [1] was -3.46%; in assay [2], 10.5%; in assay [3], -6.83%; in assay [4], 10.1%; in the assay with Trypanosoma cruzi, -4.13%; in [5], -1.53%. The Percent Effect in assay [6] is 11.5%; in the assay filed under Homo sapiens, -8.19%; in [7], -0.49%; in assay [8] it was -12.2%; in [9], -5.39%.
